Laboratory results from PubChem BioAssay AID1159580 (chemical genetic matrix, 2015).
Several values for one entry are separate records, joined by “and”; a condition that tells them apart may be missing. Equal values may be shown once. In all, about 5,500 compounds went through this assay and about 2,000 (36%) were called active. Roughly 18% stayed inconclusive and do not appear here. Rule as the data show it: active = normalized growth mostly below about 0.91 (no sharp cut-off); inconclusive = no clear call, values can overlap the other calls; inactive = mostly above about 0.92. The list shows a part of the results.

Assay: chemical genetic growth profiling, strain panel (AID 1159580);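 also: tested at 20 µM; growth read once vehicle control cultures reached saturation at 30 °C; 1 = growth at the plate median or of vehicle wells; lower values mean less growth of the strain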
Conditions: S. cerevisiae deletion strains, growth OD

Measured: normalized growth

COc1ccc(-c2cc(=O)c3c(O)c(OC)c(O[C@H]4O[C@H](CO[C@@H]5O[C@@H](C)[C@H](O)[C@@H](O)[C@H]5O)[C@@H](O)[C@H](O)[C@H]4O)cc3o2)cc1
inactive: locus YAL021C, strain ccr4, stronger effect = lower value 1.02 | locus YAL026C, strain drs2, stronger effect = lower value 1 | locus YAL030W, strain snc1, stronger effect = lower value 1.01 | locus YBL061C, strain skt5, stronger effect = lower value 0.996 | locus YBR009C, strain hhf1, stronger effect = lower value 1 | locus YBR021W, strain FUR4, stronger effect = lower value 1.02 | locus YBR023C, strain chs3, stronger effect = lower value 0.996 | locus YBR171W, strain sec66, stronger effect = lower value 0.989 | locus YBR229C, strain ROT2, stronger effect = lower value 1.01 | locus YBR231C, strain swc5, stronger effect = lower value 0.977 | locus YBR279W, strain paf1, stronger effect = lower value 0.987 | locus YCL011C, strain gbp2, stronger effect = lower value 0.991 | locus YCL016C, strain dcc1, stronger effect = lower value 1.01 | locus YCL029C, strain bik1, stronger effect = lower value 1.04 | locus YCL061C, strain MRC1, stronger effect = lower value 1 | locus YCL069W, strain vba3, stronger effect = lower value 1 | locus YCR088W, strain abp1, stronger effect = lower value 1.01 | locus YDL005C, strain med2, stronger effect = lower value 1 | locus YDL035C, strain GPR1, stronger effect = lower value 1.02 | locus YDL040C, strain nat1, stronger effect = lower value 0.98 | locus YDL074C, strain BRE1, stronger effect = lower value 1.01 | locus YDL101C, strain DUN1, stronger effect = lower value 1.02 | locus YDL185W, strain tfp1, stronger effect = lower value 1.01 | locus YDL192W, strain arf1, stronger effect = lower value 1.01 | locus YDR001C, strain nth1, stronger effect = lower value 1 | locus YDR069C, strain doa4, stronger effect = lower value 0.967 | locus YDR101C, strain arx1, stronger effect = lower value 1.02 | locus YDR137W, strain rgp1, stronger effect = lower value 1.05 | locus YDR150W, strain NUM1, stronger effect = lower value 1.01 | locus YDR159W, strain sac3, stronger effect = lower value 0.995 | locus YDR162C, strain NBP2, stronger effect = lower value 1.03 | locus YDR195W, strain ref2 0.978 | locus YDR297W, strain sur2, stronger effect = lower value 0.988 | locus YDR318W, strain mcm21, stronger effect = lower value 1.02 | locus YDR334W, strain swr1, stronger effect = lower value 0.99 | locus YDR335W, strain msn5, stronger effect = lower value 1 | locus YDR388W, stronger effect = lower value 1.01 | locus YDR392W, strain spt3, stronger effect = lower value 0.981 | locus YDR502C, strain sam2, stronger effect = lower value 1.01 | locus YEL003W, strain gim4, stronger effect = lower value 0.982 | locus YEL037C, strain rad23, stronger effect = lower value 1 | locus YEL061C, strain CIN8 (second series), stronger effect = lower value 0.996 | locus YER015W, strain faa2, stronger effect = lower value 0.984 | locus YER016W, strain bim1, stronger effect = lower value 0.992 | locus YER110C, stronger effect = lower value 1.02 | locus YER111C, strain swi4, stronger effect = lower value 0.979 | locus YER155C, strain BEM2 (second series), stronger effect = lower value 0.972 | locus YER155C, strain BEM2, stronger effect = lower value 1.04 | locus YER167W, strain BCK2, stronger effect = lower value 1.02 | locus YFR010W, strain ubp6, stronger effect = lower value 0.994 | locus YGL078C, strain dbp3, stronger effect = lower value 1.01 | locus YGL086W, strain mad1, stronger effect = lower value 1.01 | locus YGL167C, strain pmr1, stronger effect = lower value 0.983 | locus YGL173C, strain kem1, stronger effect = lower value 0.996 | locus YGL227W, strain vid30, stronger effect = lower value 1 | locus YGL240W, strain doc1, stronger effect = lower value 0.998 | locus YGL248W, strain PDE1, stronger effect = lower value 1.01 | locus YGL253W, strain hxk2, stronger effect = lower value 1 | locus YGR078C, strain PAC10, stronger effect = lower value 0.999 | locus YGR135W, strain pre9, stronger effect = lower value 0.993 | locus YGR229C, strain SMI1, stronger effect = lower value 1.16 | locus YGR252W, strain gcn5, stronger effect = lower value 0.955 | locus YHR013C, strain ard1, stronger effect = lower value 1 | locus YHR027C, strain rpn1, stronger effect = lower value 0.99 | locus YHR030C, strain SLT2, stronger effect = lower value 1.02 and 0.993 | locus YHR079C, strain IRE1 (second series), stronger effect = lower value 1.01 | locus YHR079C, strain IRE1, stronger effect = lower value 1.01 | locus YHR094C, strain hxt1, stronger effect = lower value 1.01 | locus YHR129C, strain ARP1, stronger effect = lower value 1 | locus YHR142W, strain chs7, stronger effect = lower value 1.01 | locus YHR200W, strain rpn10, stronger effect = lower value 1.01 | locus YIL066C, strain RNR3, stronger effect = lower value 1.02 | locus YIL073C, strain SPO22, stronger effect = lower value 1.08 | locus YIL125W, strain kgd1, stronger effect = lower value 1.01 | locus YIR030C, strain dcg1, stronger effect = lower value 1.02 | locus YJL092W, strain hpr5, stronger effect = lower value 0.994 | locus YJL095W, strain BCK1 (second series), stronger effect = lower value 1 | locus YJL095W, strain BCK1, stronger effect = lower value 1.02 and 0.995 | locus YJL115W, strain asf1, stronger effect = lower value 0.999 | locus YJL129C, strain trk1, stronger effect = lower value 0.994 | locus YJL134W, strain LCB3, stronger effect = lower value 1.02 | locus YJL154C, strain vps35, stronger effect = lower value 1 | locus YJL164C, strain tpk1, stronger effect = lower value 1 | locus YJL166W, strain qcr8, stronger effect = lower value 1 | locus YJL168C, strain set2, stronger effect = lower value 1 | locus YJL187C, strain SWE1 (second series), stronger effect = lower value 1.01 | locus YJL187C, strain SWE1, stronger effect = lower value 1.02 | locus YJR066W, strain TOR1, stronger effect = lower value 0.906 | locus YKL009W, strain mrt4, stronger effect = lower value 1.05 | locus YKL068W, stronger effect = lower value 1.02 | locus YKL085W, strain MDH1 (second series), stronger effect = lower value 1.02 | locus YKL085W, strain MDH1, stronger effect = lower value 1.02 | locus YKL160W, strain elf1, stronger effect = lower value 0.997 | locus YKL190W, strain CNB1, stronger effect = lower value 1.01 | locus YKR001C, strain vps1, stronger effect = lower value 1.01 | locus YKR026C, strain gcn3, stronger effect = lower value 0.992 | locus YKR091W, strain srl3, stronger effect = lower value 0.998 | locus YLL001W, strain dnm1, stronger effect = lower value 1 | locus YLL026W, stronger effect = lower value 0.998 | locus YLL041C, strain sdh2, stronger effect = lower value 1 | locus YLR027C, strain aat2, stronger effect = lower value 0.988 | locus YLR039C, strain RIC1, stronger effect = lower value 1.1 | locus YLR058C, strain SHM2, stronger effect = lower value 1.02 | locus YLR102C, strain apc9, stronger effect = lower value 1.02 | locus YLR113W, strain HOG1, stronger effect = lower value 1.04 | locus YLR221C, strain rsa3, stronger effect = lower value 0.995 | locus YLR258W, strain gsy2, stronger effect = lower value 1.02 | locus YLR262C, strain YPT6 (second series), stronger effect = lower value 1.03 | locus YLR268W, strain sec22, stronger effect = lower value 1.03 | locus YLR320W, strain mms22, stronger effect = lower value 0.998 | locus YLR342W, strain FKS1 (second series), stronger effect = lower value 1.03 | locus YLR342W, strain FKS1, stronger effect = lower value 1 | locus YLR357W, strain rsc2, stronger effect = lower value 0.964 | locus YLR370C, strain arc18, stronger effect = lower value 0.995 | locus YLR371W, strain rom2, stronger effect = lower value 1.03 | locus YLR384C, strain iki3, stronger effect = lower value 0.978 | locus YLR418C, strain cdc73, stronger effect = lower value 1.03 | locus YML016C, strain PPZ1, stronger effect = lower value 0.991 | locus YML032C, strain rad52, stronger effect = lower value 1.03 | locus YML120C, strain ndi1, stronger effect = lower value 1.01 | locus YML124C, strain tub3, stronger effect = lower value 1.02 | locus YMR058W, strain fet3, stronger effect = lower value 0.928 | locus YMR078C, strain ctf18, stronger effect = lower value 1.02 | locus YMR125W, strain sto1, stronger effect = lower value 1 | locus YMR129W, stronger effect = lower value 0.996 | locus YMR205C, strain PFK2, stronger effect = lower value 1.05 | locus YMR223W, strain ubp8, stronger effect = lower value 1.01 | locus YMR231W, strain pep5, stronger effect = lower value 0.96 | locus YMR307W, strain GAS1, stronger effect = lower value 1.08 | locus YNL067W, strain RPL9B, stronger effect = lower value 1.01 | locus YNL071W, strain lat1, stronger effect = lower value 1.01 | locus YNL128W, strain TEP1, stronger effect = lower value 1.03 | locus YNL183C, strain NPR1, stronger effect = lower value 0.938 | locus YNL209W, strain ssb2, stronger effect = lower value 0.986 | locus YNL233W, strain BNI4, stronger effect = lower value 1.01 | locus YNL248C, strain rpa49, stronger effect = lower value 0.996 | locus YNL250W, strain rad50, stronger effect = lower value 1.04 | locus YNL271C, strain bni1, stronger effect = lower value 1.01 | locus YNL298W, strain CLA4, stronger effect = lower value 1.02 | locus YNL307C, strain MCK1, stronger effect = lower value 1.01 | locus YNL322C, strain KRE1 (second series), stronger effect = lower value 1 | locus YNR049C, strain mso1, stronger effect = lower value 1 | locus YNR052C, strain pop2, stronger effect = lower value 1.01 | locus YOL012C, strain htz1 0.859 | locus YOL147C, strain pex11, stronger effect = lower value 0.996 | locus YOR001W, strain rrp6, stronger effect = lower value 0.98 | locus YOR061W, strain CKA2, stronger effect = lower value 1.02 | locus YOR069W, strain VPS5, stronger effect = lower value 1.01 | locus YOR070C, strain gyp1, stronger effect = lower value 0.985 | locus YOR080W, strain dia2, stronger effect = lower value 0.992 | locus YOR083W, strain WHI5, stronger effect = lower value 0.998 | locus YOR106W, strain vam3, stronger effect = lower value 0.992 | locus YOR136W, strain idh2, stronger effect = lower value 1.02 | locus YOR144C, strain elg1, stronger effect = lower value 1.02 | locus YOR184W, strain ser1, stronger effect = lower value 1.04 | locus YOR231W, strain MKK1, stronger effect = lower value 1.03 | locus YOR265W, strain rbl2, stronger effect = lower value 1.02 | locus YOR270C, strain vph1, stronger effect = lower value 0.993 | locus YOR290C, strain snf2, stronger effect = lower value 0.992 | locus YOR316C, strain cot1, stronger effect = lower value 1.02 | locus YPL051W, strain arl3, stronger effect = lower value 0.995 | locus YPL078C, strain atp4, stronger effect = lower value 1.03 | locus YPL106C, strain sse1, stronger effect = lower value 0.974 | locus YPL240C, strain hsp82, stronger effect = lower value 0.995 | locus YPL241C, strain CIN2, stronger effect = lower value 1.01 | locus YPL256C, strain CLN2, stronger effect = lower value 0.994 | locus YPR119W, strain clb2, stronger effect = lower value 1.01 | locus YPR141C, strain kar3, stronger effect = lower value 1.02 | locus YPR163C, strain tif3, stronger effect = lower value 0.999 | locus YPR167C, strain met16, stronger effect = lower value 1.01 | strain wtn01, stronger effect = lower value 1.01
